The full list was thinned out, with hits kept by preference.
BL2 CD40 inh – CD40 pathway inhibition in BL2 cells. BL2 NF-kB luciferase reporter, CD40L-induced, 4 h. inhibition, % at 10 µM. 0.94% of 83,000 active. AID 1053188;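 active = mean inhibition of at least 50% with a set share of replicates also reaching that level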;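 also: 0% = neutral control wells and 100% = IKK inhibitor VII at 50 µM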
The depositor's hits bear a star; [ ] = another dose, or the depositor's remark.

SMILES | BL2 CD40 inh
Fc1cccc(CN2[C@@H]3CNC[C@H]2C3c2ccc(-c3cccc(F)c3)cc2)c1 (stereo partly specified) | 3
COc1ccc(C(=O)Nc2ccc(C(=O)c3ccccc3)cc2)cc1 | -3
O=C1C=CC(=O)N1Cc1cccnc1 | 7
COC(=O)C[C@H]1CC[C@@H]2[C@H](COc3ccc(NS(=O)(=O)c4ccc(C)cc4)cc3C(=O)N2C)O1 | 4[25 µM]
COc1ccc([C@@H]2CC=CC[C@H](C)Oc3ccccc3C(=O)N(C)[C@@H](C(C)C)C(=O)N2)c(OC)c1 (mixture of isomers) | 19[25 µM]
O=C(COc1ccc2c(c1)OCO2)Nc1ccc(Cl)cn1 | -71
COc1ccc(CN(CCC(c2ccccc2)c2ccc(OC(C)C)cc2)C(=O)CCl)cc1OC (stereo unspecified) | 44*
Cc1ccccc1S(=O)(=O)N(C)C[C@@H]1OCc2ccccc2-c2ccccc2C(=O)N([C@H](C)CO)C[C@@H]1C | 7
COC(=O)C[C@H]1CC[C@H]2[C@@H](COc3ccc(NC(=O)Nc4cccc(C#N)c4)cc3C(=O)N2C)O1 | -2[25 µM]
CC(C)Sc1nc2c(c(=O)n(C)c(=O)n2C)n1C | 11
C[C@H]1CN(C)C(=O)c2cccnc2O[C@H]1CN(C)C | 16
C[C@H]1CN([C@@H](C)CO)C(=O)c2cccc(NS(=O)(=O)c3ccc(Cl)cc3)c2O[C@@H]1CN(C)Cc1ccc(C(=O)Nc2ccccc2N)cc1 | -55[25 µM]
c1ccc(-c2nccc(-c3ccco3)n2)nc1 | -25
C[C@H]1CCCCO[C@@H](CN(C)Cc2ccc(C(F)(F)F)cc2)[C@@H](C)CN([C@@H](C)CO)C(=O)c2cc(NC(=O)Nc3cccc4ccccc34)ccc2O1 | 18[25 µM]
Cc1noc(C)c1NC(=O)N(C)C[C@@H]1OCCCC[C@H](C)Oc2ccc(NC(=O)Nc3ccc(C(F)(F)F)cc3)cc2C(=O)N([C@H](C)CO)C[C@@H]1C | 28[25 µM]
CN(C)C(=S)N=c1ssc(=S)n1Cc1ccccc1 | 44*
COc1ccc(C(=O)O/N=C2\C(=O)N(C)c3ccccc32)cc1 | 60*
C[C@H](CO)N1C[C@H](C)[C@@H](CN(C)Cc2ccncc2)Oc2ncc(-c3cncnc3)cc2C1=O | -1[25 µM]
Cc1noc(C)c1NC(=O)N[C@@H]1C=C[C@H](CC(=O)Nc2ccc(-c3ccccc3)cc2)O[C@H]1CO | -16[25 µM]
C[C@H](CO)N1C[C@H](C)[C@@H](CN(C)Cc2ccccc2)OCc2ccccc2-c2c(n(C)c3ccccc23)C1=O | 22
O=C(CN1CCN(Cc2ccccc2)C1=O)NCc1cccs1 | 0
CO[C@@H]1CN(C)C(=O)c2cc(NC(=O)C3CCC3)ccc2OC[C@H](C)N(Cc2ccc(F)cc2)C[C@H]1C | 11
CC(=O)NC[C@@H]1[C@@H](c2ccc(C3=CCCC3)cc2)[C@H](CO)N1Cc1cccnc1 | -12[25 µM]
C[C@@H]1CN([C@@H](C)CO)C(=O)c2cc(NC(=O)CCN3CCOCC3)ccc2O[C@@H]1CN(C)Cc1ccc(C(F)(F)F)cc1 | 9[25 µM]
C[C@H]1CN([C@@H](C)CO)C(=O)c2ccccc2-c2ccccc2CO[C@H]1CN(C)Cc1ccc(Cl)c(Cl)c1 | 23[25 µM]
SMILES | BL2 CD40 inh
CN(C)C(=O)[C@H]1[C@H](CO)[C@H]2Cn3c(ccc(-c4cncnc4)c3=O)[C@H]2N1Cc1cc(F)ccc1F | 6[25 µM]
Cc1cc(C(=O)Nc2c(C)n(C)n(-c3ccccc3)c2=O)c(C)o1 | 5
Cc1csc(NC(=O)c2ccc(N3CCCC3=O)cc2)n1 | 92*
O=C(Cn1ncc(Cl)c(Cl)c1=O)NC1CCCCC1 | 97*
CC1(c2ccccc2)NC(=O)N(CC(=O)Nc2ccccc2C(=O)N2CCCCC2)C1=O (stereo unspecified) | -8
Cc1ccccc1S(=O)(=O)N1[C@@H]2CNC[C@H]1[C@@H]2c1ccc(-c2ccc(C#N)cc2)cc1 | 8[25 µM]
CCCNC(=O)N1[C@H](CN(C)C(C)=O)[C@@H](c2ccc(C3=CCCC3)cc2)[C@@H]1CO | 6
CN(C)CCCN1c2ccccc2Sc2ccc(Cl)cc21 | -40
COc1ccc(-c2cc(=O)c3c(C)cc(O)cc3o2)cc1 | -60
O=C(C[C@H]1CC[C@H]2[C@@H](COC[C@H](O)CN2Cc2cc(F)ccc2F)O1)NCc1ccc(Oc2ccccc2)cc1 | 35[25 µM]
CC(C)C#Cc1ccc([C@@H]2[C@@H](CO)N3C(=O)CN(C(=O)NC4CCCCC4)C[C@@H]23)cc1 | 7
NC(c1csc(Nc2cc(Oc3ccccc3)ncn2)n1)c1ccccc1Cl (stereo unspecified) | -15
COc1ccc(C#Cc2ccc([C@@H]3[C@H](CO)N4C(=O)CN(C(=O)NC(C)C)C[C@@H]34)cc2)cc1 | -4[25 µM]
O=C(CN1CCOCC1)N[C@H]1CC[C@H](CCNC(=O)C2CCCC2)O[C@@H]1CO | 2
COc1ccc(NC(=O)N(C)C[C@@H]2OCCCC[C@@H](C)Oc3ccc(NC(=O)Nc4ccccc4)cc3C(=O)N([C@@H](C)CO)C[C@H]2C)cc1 | -12
COc1cccc(/C=N/NC(=O)N/N=C/c2cccc(OC)c2O)c1O | -59
O=C(NCCCN1CCOCC1)c1cc(-c2ccccc2)nc2ccccc12 | 1
O=C(CCN1C(=O)C2CC=CCC2C1=O)Nc1ccc(S(=O)(=O)N2CCCCC2)cc1 (stereo unspecified) | -2
Cn1cnc([N+](=O)[O-])c1S(=O)(=O)Oc1cccc2ccccc12 | 101*
Cc1nn2c(NCc3cccnc3)c3c(nc2c1-c1ccccc1)CCC3 | 13
Cc1ccc(OCC(=O)N2CCc3ccccc3C2)cc1C | -13
COc1ccc2c3c([nH]c2c1)[C@H](CO)N(C(=O)Nc1ccc(F)cc1)CC31CN(Cc2cc(F)ccc2F)C1 | 56*[25 µM]
O=C(NCc1ccco1)c1ccc(-c2ccc(F)c(F)c2)c2ccoc12 | -14
CC(=O)NC[C@@H]1[C@@H](c2ccc(-c3cccnc3)cc2)[C@@H](CO)N1C(=O)CC1CC1 | -1[25 µM]
COc1ccc(C(=O)/C=C/C(=O)N(CC(=O)NC2CCCCC2)Cc2ccccc2)c(O)c1 | 105*
SMILES | BL2 CD40 inh
C[C@H](CO)N1C[C@H](C)[C@H](CN(C)C(=O)C2CCCCC2)Oc2ncc(-c3cccc(C#N)c3)cc2C1=O | -6[25 µM]
COc1cc(S(=O)(=O)N2CCN(C(=O)c3ccccc3)CC2)c(OC)cc1Br | 0
CN(C)C(=O)c1cccc(-c2cnc3c(NC=O)cc(-c4cccc(C(F)(F)F)c4)cn23)c1 | 65*
CN(CC(=O)Nc1ccc(OC(F)(F)F)cc1)C(=O)c1ccccc1SCC(=O)N1CCCC1 | 9
CCCNC(=O)N1CC2(CCN(C(=O)c3cccc(F)c3)CC2)c2c([nH]c3cc(OC)ccc23)[C@@H]1CO | 4[25 µM]
O=c1cc(-c2ccc(O)cc2)oc2ccc3ccccc3c12 | 102*
